Among the data in the supplement of paper PMC10681739 are TF binding intensity and ETS1 binding intensity values, retold here.

Assay [1] deals with T1, ETS1 (UniProt P14921).
T1 sequence: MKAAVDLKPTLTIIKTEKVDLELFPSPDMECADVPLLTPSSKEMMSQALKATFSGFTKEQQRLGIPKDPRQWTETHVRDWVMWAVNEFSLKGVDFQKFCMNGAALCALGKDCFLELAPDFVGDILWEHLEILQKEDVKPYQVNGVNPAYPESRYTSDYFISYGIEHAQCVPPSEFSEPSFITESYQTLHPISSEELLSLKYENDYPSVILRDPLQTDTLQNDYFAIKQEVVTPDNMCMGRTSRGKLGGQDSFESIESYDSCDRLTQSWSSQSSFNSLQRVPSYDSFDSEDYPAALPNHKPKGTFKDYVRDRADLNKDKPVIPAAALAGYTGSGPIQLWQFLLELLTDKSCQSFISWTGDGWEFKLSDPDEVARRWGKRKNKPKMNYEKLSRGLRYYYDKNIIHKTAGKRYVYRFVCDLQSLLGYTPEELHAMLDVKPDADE
The experiment in a line: TF binding intensity (PBM fluorescence), negative control probe (arbitrary fluorescence units); higher = stronger binding. The procedure: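 gcPBM negative-control 36-bp genomic probes lacking TF binding sites. Each was incubated with recombinant human ETS1 or RUNX1 alone and detected by antibody fluorescence. Values are medians over replicate spots (4 spots for the ETS1-RUNX1 arrays, 3 for the ETS1-ETS1 array). The probes sit in constant array flanks that are not printed.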

Assay [2] addresses T1, ETS1. The experiment in a line: ETS1 binding intensity (PBM fluorescence) in presence of RUNX1, normalised to ETS1-only experiment (arbitrary fluorescence units); higher = stronger binding. Conditions: ETS1 concentration 1 nM; RUNX1 concentration 25 nM.

For “TAACAGGGAGATAAAACGGGTGAGAGCCCCCTAGGA (protein concentration 10 nM)”, the TF binding intensity with ETS1 [1] was found to be 103.

In the assay with ETS1 [1], “AGAGAATCTGATTGGTTGTTGACCTTTGGGACAAGT (protein concentration 10 nM)” yielded a TF binding intensity of 105.

“GGGGGTATAGGGGAGCAGTCCCATGTAGTAGTAGAA (protein concentration 10 nM)”: the TF binding intensity in the assay with ETS1 [1] was 172.

As to “TAGTTAAGACCTCTTAAGTCATAATAATATTGCCTA (protein concentration 10 nM)”, the TF binding intensity with ETS1 [1] was found to be 102.

Turning to “CTACAAGTCGTGAAGGGGCGAGGCGCAAAAGCGTAG (protein concentration 10 nM)”, in the assay with ETS1 [1], the TF binding intensity stood at 125.

With “CTTGACAGAGGTATGTGCTAGGATTGAATATGTGGG (protein concentration 10 nM)”, the TF binding intensity with ETS1 [1] stood at 131.

As to “CCGGCTGTCTCCTGCACCCAGGTAAGCAGCGGCGCT (protein concentration 10 nM)”, the TF binding intensity with ETS1 [1] stood at 108.

Sequence “AAGTCCCTCCTCTAAACCACTTTGATGAGGACCAAA (protein concentration 1 nM)” yielded a TF binding intensity with ETS1 [1] of 387.

In the assay with ETS1 [1], “CATCCCTCTGCCAGATGGAATTTGGAGATAAACCTC (protein concentration 10 nM)” returned a TF binding intensity of 130.

Regarding “ATATATAGTAACCACATGATTAATAATAATAATGCA (protein concentration 10 nM)”, the TF binding intensity in the assay with ETS1 [1] is 119.

With “ACTGCGCGCAGGGCCTGCAGCGGCAGCTGGACTGGG (protein concentration 10 nM)”, the TF binding intensity with ETS1 [1] was found to be 120.

In turn, “CACAATAAAGCCGCAACCGCAGGAGGCAGAAGGGTG (protein concentration 1 nM)” came in with a TF binding intensity with ETS1 [1] of 793.

For the sequence “GTTCATCATCTCTCGTCAAGATGATTAACGACATGG (protein concentration 10 nM)”, the TF binding intensity in the assay with ETS1 [1] came out at 141.

As for “AATATCTACAGGGCTCACTCTCCCATGCTCTTCAGG (protein concentration 10 nM)”, the TF binding intensity with ETS1 [1] came out at 108.

In the assay with ETS1 [1], “CACACCCGCCTGTTACCCACATGCACAAGCAGTCTG (protein concentration 1 nM)” showed a TF binding intensity of 449.

In the assay with ETS1 [1], “TCCTTTTGCTATACAGACCCCAGAACTCCTGAATGG (protein concentration 10 nM)” displayed a TF binding intensity of 119.

With “CAGGTGGATGACTCAGCTGGAGAACAAAGTGGCTTC (protein concentration 10 nM)”, the TF binding intensity with ETS1 [1] worked out at 122.

In the assay with ETS1 [1], “TCTGAATGCTAAGCTCATCGAAGACGCCCAGCACTT (protein concentration 10 nM)” showed a TF binding intensity of 123.

“CCTGCCTCATTTGCTCACGGGCTCCCTCCCTCAAGG (protein concentration 10 nM)” had a TF binding intensity with ETS1 [1] of 113.

Sequence “GCAGCTCTAGTTTCTACCACACCAATGGGAGGGATC (protein concentration 1 nM)” gave a TF binding intensity with ETS1 [1] of 320.

“CTCTACCTACAAAAAGACTGCAATTGTGTTACCTTT (protein concentration 10 nM)” showed a TF binding intensity with ETS1 [1] of 132.

As for “CCAGCCAACCCAAAGACCACACCCCACCACCTCCTC (protein concentration 1 nM)”, the TF binding intensity in the assay with ETS1 [1] worked out at 491.

Sequence “TCCGATGTTACCTGGGCTGGGCCATGGAGAATGGCG (protein concentration 10 nM)” came in with a TF binding intensity in the assay with ETS1 [1] of 112.

“TGGCCTGGGAAAGAACCCACAGGCTTCTGGTTGCTG (protein concentration 1 nM)” yielded a TF binding intensity with ETS1 [1] of 597.

As for “ATAATGGAAAGCGAAACCGCAGATTAAGCAGGGACT (protein concentration 1 nM)”, in the assay with ETS1 [1], the TF binding intensity amounted to 398.

“AAAATACTGCCTTCAAGTACTGTGACTCTTTTCAGG (protein concentration 10 nM)” yielded a TF binding intensity with ETS1 [1] of 112.

Take AGAAAAGGAAATGGTGGGCTGCACACCACAGCTCAC: the ETS1 binding intensity with ETS1 [2] was 461.

CAGTGGCAGGAAGAGGTCAGAAACCACTCGTGGTGG: in the assay with ETS1 [2], the ETS1 binding intensity came out at 870.
